The list is not random: actives were taken first. Their share in the collection is about 3.7%.
A549 viability – Nrf2 qHTS screen for inhibitors: counterscreen for cytotoxicity; A549 ARE-Fluc cells, CellTiter-Fluor viability, 18-24 h; Potency, µM (series often up to 46 µM), inactives show at the highest dose activity change, negative = cytotoxicity, hits mostly inhibitors; hit rate 0.16% among 390,000; AID 504648, 2011; further: potency means the concentration at half of the fitted maximal effect; on the % scale 0 is the no-effect control and ±100 the full control effect
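A549 ARE-Fluc cells in 5% FBS OPTI-MEM, 5000 cells/well, rested 2 h then exposed to compounds in concentration-response for 18-24 h at 37 °C. Viability by CellTiter-Fluor fluorescence (Ex 405/Em 525) after 30 min; luciferase luminescence (BugLite, 15 min, RT) read afterwards.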
miR-21 act – qHTS Assay for Modulators of miRNAs and/orActivators of miR-21; HeLa miR-21 FLuc reporter, luciferase, 48 h; Potency, µM (series often up to 38.3 µM), without a hit: at the highest dose activity change, positive = activation, hits mostly activators; 340,000 tested, under 10 active;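 further: % of control where 0% means no effect; miR-21 action dims this reporter so a rising signal means less miR-21 action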
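HeLa miR-21-FLuc reporter line, endogenous miR-21; 2000 cells/well in DMEM/10% FBS; compound titration up to ~40uM final, 48 h, 37 degree Celsius; luciferase detection reagent, 15 min lysis, CCD luminescence.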
ClpP mod – qHTS Assay for Activators of ClpP; purified B. subtilis ClpP, FRET peptide cleavage, 20 min; ATP-dependent Clp protease proteolytic subunit (Bacillus subtilis (strain 168)), P80244; hit rate 1.9% among 340,000; Potency, µM (doses to about 57.5 µM), for the others: at the top dose activity change, negative = active; active means well fitted falling curve with a large enough effect; inconclusive means small, poorly fitted or top-dose-only effect; inactive means no such curve, though single readings can be large or run the other way; further: potency means the concentration at half of the fitted maximal effect; the source files actives as falling curves though it sought activators and does not explain the sign; nearly all actives have a fitted effect of over 65% in size
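Purified B. subtilis ClpP, 10 microg/mL final in Tris/HCl pH8 with KCl, BSA, glycerol and Tween-20, cleaved an Abz/nitrotyrosine-quenched decapeptide. Fluorescence (ex 320, em 430) was read at 0 and 20 min at room temperature. Delta was normalized to 5.8 microM ADEP and DMSO/no-enzyme controls.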
Nrf2 activator – qHTS of Nrf2 Activators; AREc32 ARE-luciferase reporter (MCF7-derived line), luminescence, 24 h; Potency, µM (highest dose often 46.1 µM), inactives show at the top dose activation, actives largely listed as activators; hit rate 0.31% among 410,000; AID 624171, 2012; further: potency means the concentration at half of the fitted maximal effect; % of control where 0% means no effect; nearly all actives have a fitted effect of over 65% in size
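AREc32 cells carrying an ARE-driven firefly luciferase reporter were seeded at 1000 cells/well in OPTI-MEM with 5% FBS, then exposed to compound for 24 hr at 37 deg C. Luminescence was read with Steady-Glo after 30 min at RT.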
Nrf2 block – Nrf2 qHTS screen for inhibitors | AID 504444, 2011 | Potency, µM (doses to about 46 µM), without a hit: at the top dose activity change, negative = inhibition, most hits filed as inhibitors | A549 ARE-Fluc reporter, luciferase luminescence, 18-24 h | hit rate 2.1% among 360,000; further: potency means the concentration at half of the fitted maximal effect; on the % scale 0 is the no-effect control and ±100 the full control effect; nearly all actives have a fitted effect of over 60% in size
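Quantitative HTS in A549 cells stably bearing an antioxidant response element-firefly luciferase construct. Inhibition of Nrf2-driven transcription was scored by luminescence after 18-24 h of compound exposure at 37 °C.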
p53 reactivation – qHTS assay for re-activators of p53 using a Luc reporter; H1299 p53-A138V BP100-luciferase reporter, luminescence, 24 h; hit rate 0.063% among 320,000; Potency, µM (highest dose often 92.2 µM), for inactives: top-dose activity change, positive = activation, most hits filed as activators; AID 504706, 2011; further: potency means the concentration at half of the fitted maximal effect; % of control where 0% means no effect; nearly all actives have a fitted effect of over 45% in size
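p53-null H1299 cells stably carrying temperature-sensitive p53-A138V and a BP100-luciferase reporter were pinned with compounds (4-point, 1:5 series) and held 24 hrs at 37 deg C. Luminescence was read 10 min after detection reagent.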
Active calls of the source: *; ? = inconclusive; . = no result given; [ ] = another dose, or the depositor's remark. Unless noted, the call rests on the fitted dose curve; in most records, active means well fitted curve in the direction sought with a large enough effect; inconclusive means small, poorly fitted or top-dose-only effect, or another doubt; inactive means no such curve, though single readings can be large; an effect the other way counts as inactive or inconclusive.

SMILES	A549 viability	miR-21 act	ClpP mod	Nrf2 activator	Nrf2 block	p53 reactivation
CC(C)Sc1cc(Cl)nc(NC(=O)Nc2ccccc2)n1	6%	-12%	-2%	4%	26%	21%
CCOc1ccc(-c2nonc2NC(=O)c2oc3ccc(Cl)cc3c2C)cc1	-7%	?	0%	0%	3%	.
CCOc1ccc(C(=O)c2cn(Cc3ccccc3)c3c(F)cc(F)cc3c2=O)cc1	-9%	27%	-6%	1%	?	.
O=C1CC(C(=O)Nc2ccc(F)cc2)S/C(=N\N=C\c2ccco2)N1 (stereo not given)	-4%	4%	-1%	11µM*	-5%	0%
COc1cc(C(=S)N2CCCC2)ccc1O	-9%[1.84 µM]	0%	1%	-1%	2%	-3%
Cc1ccc(C(=O)N2CC(=O)Nc3ccc(Br)cc3C2c2ccc(F)cc2)cc1C (stereo not given)	?	?	-1%	0%	-3%[9.27 µM]	.
Cc1ccc(SCc2nc(-c3ccc(C(=O)NCCc4ccc(Cl)cc4)cc3)oc2C)cc1	0%	-3%	-1%	0%	?	.
COC(=O)c1ccc2nc(-c3ccc(OC)c(OC)c3)c(CC3CCCCC3)n2c1	.	.	5%	6%	.	.
Cc1c(C)n(Cc2ccccc2)c2ccc(C(=O)NCc3ccc(OC(C)C)cc3)cc12	8%	10%	18µM*	3%	?	.
CCCCC[C@@H](C)N1C[C@H](COCc2ccccc2)Oc2cc(N3CC[C@H](O)C3)ccc2S1(=O)=O	.	.	?	-1%	.	.
CC(=O)c1cccc(NC(=O)C2CCN(S(=O)(=O)c3ccc4c(c3)CCCN4C(C)=O)CC2)c1	2%	1%	0%	0%	.	.
Cc1ccc(S(=O)(=O)N2CCC(=O)N([C@H](COCc3ccc(C(F)(F)F)cc3)C(C)C)CC2)cc1	.	.	-2%	.	.	.
Cc1cccc(-c2nnc(NC(=O)c3cccs3)s2)c1	-11%	-41%	3%	?	17%	27%
N#Cc1c(-c2ccccc2)cc(-c2cccs2)nc1SCC(=O)O	3%	-12%	-2%	20%	-4%	-1%
COc1cc(CNc2ccc(CNc3ncn[nH]3)cc2)ccc1OCC(=O)NC(C)(C)C	-1%	27%	-1%	1%	16µM*	14%
CCc1ccc(NC(=O)C2=CC(c3ccc(OC)c(OC)c3)=NS(=O)(=O)N2C)cc1	-20%	27%	0%	0%	23µM*	6%
CC1=C(C(=O)OCc2ccccc2)C(c2ccccc2OC(F)F)NC(=O)N1 (stereo not given)	-8%	11%	-1%	3%	23µM*	-3%
Cc1cccc(C)c1-n1nnnc1C1c2ccccc2C(=O)N1CCc1ccccc1F (stereo not given)	.	.	-1%	13µM*	.	.
CC(Nc1nc(-c2ccccc2)nc2ccccc12)c1ccccc1 (stereo not given)	-4%	7%	-10%	4%	?	?
CCn1cc(CN(C)C(=O)CSc2nc(-c3ccco3)cc(C(F)(F)F)n2)c(C)n1	-11%	.	-6%	0%	?	.
Cc1ccc(N(C)C(=O)N2CCN(S(=O)(=O)c3ccc4ccccc4c3)CC2)cc1	-17%	-1%	-3%	-1%	18µM*	-5%
C/C(=N\NC(=O)c1c(Cl)c(C)nn1C)c1cccc(NC(=O)c2cccc(F)c2)c1	0%	-11%	-2%	4%	9.2µM*	-7%
O=C(NCC1CCCN1S(=O)(=O)c1cccs1)c1cccc(F)c1 (stereo not given)	-13%	.	-3%	2%	13µM*	-11%
Cc1ccc(-n2ncc3ccccc3c2=O)cc1Cl	0%	-53%	-1%	-1%	?	6%
Cc1ccc(-c2nnn(CC(=O)Nc3ccccc3-c3ccccc3)n2)c(-n2cnnn2)c1	-2%	-5%	11µM*	0%	-2%	2%
SMILES	A549 viability	miR-21 act	ClpP mod	Nrf2 activator	Nrf2 block	p53 reactivation
O=C(NCC1CCCN1S(=O)(=O)c1cccs1)c1ccc(Cl)cc1 (stereo not given)	-5%	.	.	0%	23µM*	-4%
COc1ccc2[nH]c(=O)c(CN(C)C(=O)COc3ccccc3)cc2c1	-5%	-7%	32µM*	0%	-1%	-2%
CCc1ccc(NC(=S)N(Cc2ccc(Cl)cc2)Cc2ccc(C(=O)O)cc2)cc1	-2%	-14%	.	0%	-24%	18%
COc1ccc(-n2c(NC(=O)c3ccco3)c(C#N)c3nc4ccccc4nc32)cc1	-14%	3%	-12%	6%	-29%	2%
O=C(NNC(=O)C(c1ccccc1)c1ccccc1)c1ccccn1	?	19%	.	13%	15µM*	24%
CCc1ccc(C2c3c(oc4ccc(F)cc4c3=O)C(=O)N2c2nc(C)c(C(=O)OC)s2)cc1 (stereo not given)	-1%	1%	-10%	-1%	17%	.
CC(Sc1nc2c([nH]c3ccccc32)c(=O)n1-c1ccccc1)c1ccccc1 (stereo not given)	-1%	?	-17%	4%	.	.
CCN(CC)C(=O)C1CCCN(c2ncnc3c2cnn3-c2ccc(Cl)cc2)C1 (stereo not given)	-1%	25%	-12%	-4%	21µM*	0%
CCOc1ccc(OCCC(=O)OCC(=O)NNC(=O)c2ccccc2)cc1	8%	.	.	0%	-9%	3%
CCOC(=O)C1CCN(C(c2cccnc2)c2c(NC(=O)c3ccco3)sc(C)c2C)CC1 (stereo not given)	-14%	23%	-5%	6%	15µM*	-15%
CCOC(=O)CSc1ccc(-c2nc3ccccc3[nH]2)cn1	3%	-4%	32µM*	0%	8%	1%
Cc1cc(NCCN2CCOCC2)n2c(nc3ccccc32)c1C#N	-14%	-3%	3.5µM*	0%	-4%	-1%
CCN1C(=O)[C@H]2[C@@H](c3ccc(-c4ccc(OC)cc4)c(OC)c3)N[C@@](Cc3ccccc3)(C(=O)OC)[C@H]2C1=O	-2%	.	25µM*	4%	-10%	4%
CCOC(=O)CCC(=O)Nc1ccc(S(=O)(=O)N2CCc3ccccc32)cc1	0%	2%	3%	0%	3%	17%
CCCC(=O)NC(=S)Nc1ccc(S(=O)(=O)N2CCc3ccccc32)cc1	-14%	.	-1%	-1%	21µM*	.
CCN(Cc1cc2cc(OC)ccc2[nH]c1=O)C(=O)Cc1ccc(OC)cc1	-2%	-5%	28µM*	2%	.	-7%
CC(C)N(C(=O)/C=C/c1cccc([N+](=O)[O-])c1)C(C)C	0%	-10%	-1%	14µM*	4%	2%

Source: PubChem (National Center for Advancing Translational Sciences (NCATS))
